# Records with an inconclusive call do not appear. Where a call stands in place of a potency, no number is given. The source made the active and inactive calls. Unless noted, the call rests on the fitted dose curve; in most records, active means well fitted curve in the direction sought with a large enough effect; inconclusive means small, poorly fitted or top-dose-only effect, or another doubt; inactive means no such curve, though single readings can be large; an effect the other way counts as inactive or inconclusive.
# Key:
# [1] = S16 Schwann cell viability assay (CellTiter-Glo assay) (AID 624031);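 further: cellular ATP luminescence as a viability measure; nearly all actives have a fitted effect of over 70% in size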
# How it was run: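 Native S16 rat Schwann cells, 500-750 cells/well in DMEM with 10% FBS, dosed with compound after overnight culture and incubated 24h at 37 degree Celsius/5% CO2. Viability by CellTiter-Glo luminescence; % activity normalized to no-cell wells and DMSO-treated cells.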
# [2] = S16 Schwann cell PMP22 intronic element firefly luciferase assay (AID 624032); further: nearly all actives have a fitted effect of over 30% in size
# How it was run: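 Luciferase reporter of PMP22 intronic-element expression in stably transfected S16 rat Schwann cells, read by ONE-Glo luminescence after 24 h compound exposure at 37 C. Activity scaled between DMSO (0%) and positive-control PTC124; concentration-effect curves quality-classified.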
# AA1029 = assay: qHTS profiling for inhibitors of Plasmodium falciparum proliferation (AID 504749); further: nearly all actives have a fitted effect of over 60% in size; conditions: P. falciparum in erythrocytes, SYBR Green DNA, 72 h; series mostly up to 28.7 µM
# How it was run: (§1)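 Infected RBCs, 0.3% parasitemia/2.5% Hct final; cpd 72 h, 37 C, 5% CO2; lysis buffer with saponin/triton/SYBR Green I, o/n RT dark; FI 485/535; norm. to artemisinin (0.29 uM) and DMSO.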
# CP211 = assay: as above; conditions: P. falciparum in erythrocytes, SYBR Green DNA, 72 h; series mostly up to 28.7 µM
# How it was run: as §1
# CP260 = assay: as above; conditions: P. falciparum in erythrocytes, SYBR Green DNA, 72 h; series mostly up to 28.7 µM
# How it was run: as §1
# CP297 = assay: as above; conditions: P. falciparum in erythrocytes, SYBR Green DNA, 72 h; series mostly up to 28.7 µM
# How it was run: as §1
# N140 = assay: as above; conditions: P. falciparum in erythrocytes, SYBR Green DNA, 72 h; series mostly up to 28.7 µM
# How it was run: as §1
# PC15 = assay: as above; conditions: P. falciparum in erythrocytes, SYBR Green DNA, 72 h; series mostly up to 28.7 µM
# How it was run: as §1
# [3] = S16 Schwann cell PMP22 intronic element beta-lactamase assay (AID 624044; calls by dose curve; further: nearly all actives have a fitted effect of over 15% in size)
# How it was run: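 Rat S16 Schwann cells with beta-Lac driven by a PMP22 intronic element, compound-treated 24 h at 37 °C. LiveBLAzer FRET B/G read: 460 nm normalized to potassium clavulanate vs DMSO; 535 nm FRET as viability; concentration-effect curves classified.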
# [4] = qHTS Assay for Identification of Small Molecule Antagonists for Thrombopoietin (TPO) Signaling Pathway (AID 918); conditions: TPO-dependent cell signaling reporter, antagonist mode; further: potency means the concentration at half of the fitted maximal effect; nearly all actives have a fitted effect of over 60% in size
# How it was run: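 Ba/F3 (murine, hTPO-R, GPIIb-luc reporter); overnight IL-3 withdrawal; cpd + TPO 26 pM final (EC50); 24 h 37 C/5% CO2; Steadylite luminescence after 10 min RT.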
# [5] = qHTS assay for small molecule antagonists of peroxisome proliferator-activated receptor delta signaling (AID 588535; active means well fitted inhibition curve with a large enough effect in the signal ratio, with a control signal flat, not every such curve was filed as active; the % refers to the signal ratio;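 on max response: cells co-treated with a PPAR-delta agonist as stimulator during compound exposure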); conditions: HEK293T PPARd-UAS-bla, beta-lactamase FRET ratio, 18 h; 460 nm channel
# How it was run: (§2)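 HEK293T PPAR-delta-UAS-bla cells, 4000/well, 2% charcoal/dextran FBS; 5 h 37 C; cpd titration; 18 h 37 C; CCF4 2 h RT; FI 460/530 nm; Hill fit → IC50, efficacy.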
# [6] = molecular target: Peroxisome proliferator-activated receptor delta (Homo sapiens) (UniProt Q03181); assay: as above
# Sequence of Peroxisome proliferator-activated receptor delta (Homo sapiens) (Q03181 whole entry, looked up): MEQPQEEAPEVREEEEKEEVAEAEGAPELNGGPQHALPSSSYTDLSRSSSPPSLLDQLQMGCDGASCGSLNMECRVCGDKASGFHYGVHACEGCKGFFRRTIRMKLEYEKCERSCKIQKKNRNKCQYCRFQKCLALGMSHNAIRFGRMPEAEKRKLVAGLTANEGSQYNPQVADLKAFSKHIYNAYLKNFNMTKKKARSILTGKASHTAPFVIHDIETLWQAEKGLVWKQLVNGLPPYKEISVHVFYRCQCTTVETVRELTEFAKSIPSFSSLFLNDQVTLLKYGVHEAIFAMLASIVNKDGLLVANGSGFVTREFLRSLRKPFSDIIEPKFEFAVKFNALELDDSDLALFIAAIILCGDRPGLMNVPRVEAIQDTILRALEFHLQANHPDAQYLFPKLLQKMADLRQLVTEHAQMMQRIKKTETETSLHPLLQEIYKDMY
# How it was run: as §2
# [7] = molecular target: Vitamin D3 receptor (Homo sapiens) (UniProt P11473); assay: qHTS assay for small molecule antagonists of vitamin D receptor signaling (AID 588541; calls by dose curve;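 further: receptor activated by calcitriol during compound treatment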)
# Sequence of Vitamin D3 receptor (Homo sapiens) (P11473 whole entry, looked up): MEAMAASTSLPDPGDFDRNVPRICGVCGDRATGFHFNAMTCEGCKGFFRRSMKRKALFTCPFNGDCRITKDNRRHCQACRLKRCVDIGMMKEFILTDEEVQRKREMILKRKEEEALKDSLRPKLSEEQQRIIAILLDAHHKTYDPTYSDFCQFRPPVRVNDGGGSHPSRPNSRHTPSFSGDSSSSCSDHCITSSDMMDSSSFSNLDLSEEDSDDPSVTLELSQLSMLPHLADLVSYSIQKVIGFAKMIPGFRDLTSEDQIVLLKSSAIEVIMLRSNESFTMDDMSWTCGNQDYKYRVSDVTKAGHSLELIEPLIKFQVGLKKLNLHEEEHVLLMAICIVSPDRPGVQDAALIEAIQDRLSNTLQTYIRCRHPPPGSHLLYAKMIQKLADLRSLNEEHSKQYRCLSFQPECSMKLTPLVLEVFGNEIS
# How it was run: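 Antagonist-mode beta-lactamase reporter assay: HEK293T VDR-UAS-bla cells were exposed to titrated compound alongside 1-alpha,25-dihydroxyvitamin D3 at 3 nM final for 16 h. Values were normalized to the 50 nM agonist control and DMSO basal, with IC50 and efficacy from Hill equation fits.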
# [8] = molecular target: Vitamin D3 receptor (Homo sapiens) (UniProt P11473); assay: qHTS assay for small molecule agonists of vitamin D receptor signaling (AID 588543; calls by dose curve)
# How it was run: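 Agonist-mode beta-lactamase reporter: HEK293T VDR-UAS-bla cells in charcoal-stripped 2% FBS, compound series 16 h 37 C, CCF4 2 h RT. EC50 from Hill fit, scaled against DMSO and 50 nM calcitriol control.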
# [9] = molecular target: Thyroid hormone receptor beta (Homo sapiens) (UniProt P10828); assay: qHTS assay for small molecule antagonists of thyroid hormone receptor beta signaling (AID 588547; active means well fitted inhibition curve with a large enough effect in the signal ratio, with a control signal flat, not every such curve was filed as active; the % refers to the signal ratio;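 further: cells stimulated with 0.4 nM T3 agonist during compound exposure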); conditions: TR-UAS-bla HEK293, beta-lactamase ratio, antagonist mode, 18 h
# Sequence of Thyroid hormone receptor beta (Homo sapiens) (P10828 whole entry, looked up): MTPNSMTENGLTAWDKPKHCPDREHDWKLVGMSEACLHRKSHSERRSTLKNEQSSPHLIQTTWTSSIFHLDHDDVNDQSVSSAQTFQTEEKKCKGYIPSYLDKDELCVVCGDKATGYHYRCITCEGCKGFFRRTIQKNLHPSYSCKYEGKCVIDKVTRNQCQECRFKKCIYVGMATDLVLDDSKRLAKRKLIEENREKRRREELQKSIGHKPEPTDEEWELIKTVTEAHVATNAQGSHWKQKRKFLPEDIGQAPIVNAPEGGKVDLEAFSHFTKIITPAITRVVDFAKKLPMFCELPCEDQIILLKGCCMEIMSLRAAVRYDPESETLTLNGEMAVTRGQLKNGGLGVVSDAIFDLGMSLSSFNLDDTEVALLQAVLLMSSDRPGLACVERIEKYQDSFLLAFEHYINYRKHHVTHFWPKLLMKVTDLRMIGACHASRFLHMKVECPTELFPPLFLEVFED
# How it was run: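 Inhibition of T3-driven (0.4nM final) beta-lactamase reporter activity was measured over 0.59 nM to 92 uM compound after 18 h at 37 C. The cells were GripTite HEK293 TR-UAS-bla in charcoal/dextran-stripped serum, with CCF4 ratio read-out and IC50 from Hill fits.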
# [10] = molecular target: Nuclear receptor subfamily 1 group I member 2 (Rattus norvegicus) (UniProt Q9R1A7); assay: qHTS assay for small molecule activators of the rat pregnane X receptor (rPXR) signaling pathway (AID 651751; call rule not given here); conditions: rPXR reporter cells, luciferase (One-Glo), 24 h
# Sequence of Nuclear receptor subfamily 1 group I member 2 (Rattus norvegicus) (Q9R1A7 whole entry, looked up): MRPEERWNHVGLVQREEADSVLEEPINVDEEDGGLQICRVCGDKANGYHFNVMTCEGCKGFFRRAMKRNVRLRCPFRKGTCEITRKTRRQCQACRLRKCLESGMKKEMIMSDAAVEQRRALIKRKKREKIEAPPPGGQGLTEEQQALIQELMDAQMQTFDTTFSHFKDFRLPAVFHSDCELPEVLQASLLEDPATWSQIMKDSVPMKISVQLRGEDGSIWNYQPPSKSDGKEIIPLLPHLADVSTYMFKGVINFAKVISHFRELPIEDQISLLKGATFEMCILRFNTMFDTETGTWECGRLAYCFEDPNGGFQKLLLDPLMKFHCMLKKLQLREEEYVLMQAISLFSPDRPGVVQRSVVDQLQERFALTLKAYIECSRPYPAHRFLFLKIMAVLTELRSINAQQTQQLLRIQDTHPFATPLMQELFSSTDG
# [11] = qHTS assay for small molecule activators of the human pregnane X receptor (PXR) signaling pathway (AID 720659; call rule not given here)
# [12] = qHTS Assay for Identification of Small Molecule Antagonists for NFkB Signaling Pathway (AID 895; active means well fitted inhibition curve with a large enough effect in the signal ratio, with a control signal flat, not every such curve was filed as active; the % refers to the signal ratio)
# How it was run: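 Beta-lactamase reporter read-out (460 and 530 nm emission ratio, 405 nm excitation, 2 hrs substrate loading RT) after 5 hr stimulation with 10 pM TNF alpha in compound-treated NFkB-bla ME-180 cells in low-serum medium.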
# [13] = molecular target: Cytochrome P450 3A4 (Homo sapiens) (UniProt P08684); assay: qHTS for inhibitors of CYP3A4 against the NCATS DSHEA and TCM libraries (AID 1919971);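 further: inhibition lowers luminescence from luciferin made by CYP3A4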
# Sequence of Cytochrome P450 3A4 (Homo sapiens) (P08684 whole entry, looked up, canonical isoform): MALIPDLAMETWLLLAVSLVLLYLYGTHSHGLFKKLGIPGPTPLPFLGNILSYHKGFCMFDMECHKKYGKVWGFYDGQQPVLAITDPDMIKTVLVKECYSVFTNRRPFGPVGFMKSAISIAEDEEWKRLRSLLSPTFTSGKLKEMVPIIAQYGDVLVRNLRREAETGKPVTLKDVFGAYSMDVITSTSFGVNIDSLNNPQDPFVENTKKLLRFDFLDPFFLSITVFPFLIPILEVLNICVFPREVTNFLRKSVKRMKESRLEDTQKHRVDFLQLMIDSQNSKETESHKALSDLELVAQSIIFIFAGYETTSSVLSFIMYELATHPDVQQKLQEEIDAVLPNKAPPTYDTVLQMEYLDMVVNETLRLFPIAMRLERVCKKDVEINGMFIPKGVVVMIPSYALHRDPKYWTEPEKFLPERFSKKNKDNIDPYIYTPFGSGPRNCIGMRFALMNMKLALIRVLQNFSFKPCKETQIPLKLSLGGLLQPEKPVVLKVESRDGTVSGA
# How it was run: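 Read-out is luminescence after P450-Glo detection (30 min, RT). Before that: 15 min compound–enzyme preincubation, then 30-45 min reaction with 1x NADPH regeneration solution, substrate concentration isoform-specific.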
# [14] = molecular target: Cytochrome P450 1A2 (Homo sapiens) (UniProt P05177); assay: qHTS for inhibitors of CYPIA2 against the NCATS DSHEA and TCM libraries (AID 1919976);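 further: light from luciferin formed by CYP1A2 from a pro-luciferin substrate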
# Sequence of Cytochrome P450 1A2 (Homo sapiens) (P05177 whole entry, looked up): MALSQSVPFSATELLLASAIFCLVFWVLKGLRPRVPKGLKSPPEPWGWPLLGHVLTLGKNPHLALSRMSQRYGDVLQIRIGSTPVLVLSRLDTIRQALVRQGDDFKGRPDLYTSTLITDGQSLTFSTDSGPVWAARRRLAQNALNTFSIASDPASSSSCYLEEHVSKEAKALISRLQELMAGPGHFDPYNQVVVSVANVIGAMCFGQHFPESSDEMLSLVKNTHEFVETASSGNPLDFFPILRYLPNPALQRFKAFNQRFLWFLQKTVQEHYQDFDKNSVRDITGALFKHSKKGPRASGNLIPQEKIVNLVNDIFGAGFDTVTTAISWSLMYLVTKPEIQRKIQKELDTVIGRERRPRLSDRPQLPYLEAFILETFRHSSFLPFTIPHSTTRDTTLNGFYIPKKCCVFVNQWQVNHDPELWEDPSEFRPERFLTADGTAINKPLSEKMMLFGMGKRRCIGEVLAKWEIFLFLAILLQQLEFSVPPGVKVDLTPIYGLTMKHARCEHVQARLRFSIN
# How it was run: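 CYP1A2 + luciferin substrate, 100 mM KPO4-type buffer; cmpd 15 min RT; 1x NADPH regen, 30-45 min RT dark; detection reagent 30 min RT; luminescence. Minus-enzyme wells as background; furafylline intraplate control.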
compound,measurement,setting,value
C[C@@H](C(=O)O)c1ccc(-c2ccccc2)c(F)c1,outcome,[1],inactive
same,Potency,[2],inactive
same,Potency,AA1029,inactive
same,Potency,CP211,inactive
same,Potency,CP260,inactive
same,Potency,CP297,inactive
same,Potency,N140,inactive
same,Potency,PC15,inactive
CCOC(=O)C(CCc1ccccc1)NC1CCc2ccccc2N(CC(=O)O)C1=O (stereo not given),Potency,[3],inactive
CC(C)(C)c1ccc(S(=O)(=O)/C=C\C#N)cc1,Potency,[4],794 nM (active)
CC(C)=CCC/C(C)=C/CC/C(C)=C/CO,max response,[5],-3.54%
same,outcome,[6],inactive
same,Potency,[7],inactive
same,outcome,[8],inactive
same,activity change % (negative = inhibition),[9],1.19% (inactive)
same,max response,[10],-1.6% (inactive)
same,outcome,[11],inactive
C[C@@H]1CCN=C(N)S1,Potency,[12],inactive
CC/C=C\C/C=C\C/C=C\C/C=C\C/C=C\CCCCCC(=O)O,outcome,[13],inactive
same,outcome,[14],inactive

# Source: PubChem BioAssay (NCATS)
